The values below come from PubChem BioAssay.

SMILES strings stand for the structures. Where “and” joins values, the source holds several entries; their conditions need not be identical. Identical values can stand only once. Calls of active or inactive are those of the source. Cut-off read from the data, not from the text of the source, unless noted: active = inhibition above about 44%; inactive = the rest.

One may read the inhibition as the relative decrease from the control value, in per cent.

Sequence of Nuclear receptor subfamily 5 group A member 2 (Homo sapiens) (O00482 whole entry, looked up): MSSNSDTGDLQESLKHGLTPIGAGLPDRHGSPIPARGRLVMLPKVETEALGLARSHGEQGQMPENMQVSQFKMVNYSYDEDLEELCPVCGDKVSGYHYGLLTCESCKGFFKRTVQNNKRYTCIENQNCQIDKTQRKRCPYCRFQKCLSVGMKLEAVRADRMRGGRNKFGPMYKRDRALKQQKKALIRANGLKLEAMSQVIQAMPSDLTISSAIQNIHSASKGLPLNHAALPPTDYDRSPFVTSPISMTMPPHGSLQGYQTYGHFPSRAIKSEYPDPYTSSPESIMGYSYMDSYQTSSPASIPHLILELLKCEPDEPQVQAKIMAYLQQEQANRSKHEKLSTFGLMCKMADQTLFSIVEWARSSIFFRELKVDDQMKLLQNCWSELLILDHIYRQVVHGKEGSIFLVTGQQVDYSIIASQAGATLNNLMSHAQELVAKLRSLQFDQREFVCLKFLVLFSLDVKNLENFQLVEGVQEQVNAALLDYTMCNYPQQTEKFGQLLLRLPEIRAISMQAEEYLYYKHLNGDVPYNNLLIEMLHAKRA

The first assay addresses Nuclear receptor subfamily 5 group A member 2 (Homo sapiens) (UniProt O00482). Description: NR5A2 activity suppression in reporter cells – cell-based, luminescence, confirmation (AID 651613; in the data active = inhibition above about 42%;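 note: HEK293T cells co-transfected with LRH-1 and StAR promoter luciferase reporter; 0% = vehicle wells and 100% = parental cells lacking receptor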). Conditions: cell-based LRH-1 luciferase reporter, inverse agonism; at 3.6 µM; stronger effect = higher value. On the technique in general: A reporter such as luciferase makes a cellular process visible.
On to `c1cc(CNc2ccc3c(c2)OCCO3)ccn1`, for which the inhibition was 2.45% (inactive).

Turning to `Cc1nn(Cc2ccc(C(=O)Nc3nccs3)cc2)c(C)c1Cl`, the inhibition was 62.3% (active).

Turning to `CC1CN(S(=O)(=O)c2ccc(C(=O)NCCCn3ccnc3)cc2)CC(C)O1` (stereo not given), the inhibition is 99.2% (active).

As to `O=[N+]([O-])c1ccc(Sc2cccc[n+]2[O-])c2nonc12`, the inhibition was 111% (active).

`O=C(NN=Cc1ccccc1O)NN=Cc1ccccc1O`: the inhibition was 97.3% (active).

As to `NC(=S)NN=Cc1cc(-c2cccc(N)c2)ccn1`, the inhibition was 93.6% (active).

In the case of `Cc1ccc(-c2cc3cccc[n+]3cc2-c2ccc(C)cc2)cc1`, the inhibition is 91.7% (active).

As to `Cc1cc(/C=N/n2cnnc2)c(C)n1-c1ccc(OCc2ccc(Cl)cc2Cl)cc1`, the inhibition was 67% (active).

Regarding `OCC1OC(n2cnc3c(NCc4ccco4)ncnc32)C(O)C1O` (stereo not given), the inhibition is 60.3% (active).

Take `CCC[N+]1(CC#CCC(c2ccccc2)c2ccccc2)CCCCC1`: the inhibition is 104% (active).

With `O=C(N/N=C(\c1ccccc1)c1cccnc1)c1cccc(F)c1`, the inhibition is 97.7% (active).

For `COc1ccc(/C=C/c2cc(-c3ccc(C)cc3)o[n+]2C)cc1`, the inhibition is 98.9% (active).

On to `CCN(CC)c1ccc(C(=C2C=CC(=[N+](CC)CC)C=C2)c2ccc(N(CC)CC)cc2)cc1`, for which the inhibition is 110% (active).

As to `Cc1ccc(NCCN(C)C)c2c(=O)c3cc(O)ccc3sc12`, the inhibition is 67.3% (active).

As for `Cc1cc(OCc2nc(N)nc(N)c2-c2ccc(Cl)c(Cl)c2)ccc1[N+](=O)[O-]`, the inhibition was 69.5% (active).

Turning to `CCC(C)n1ncn(-c2ccc(N3CCN(c4ccc(O)cc4)CC3)cc2)c1=O` (stereo not given), the inhibition is 76.7% (active).

As for `N=c1c2c(-c3ccccc3)c(-c3ccccc3)n(Cc3ccco3)c2ncn1CCO`, the inhibition was 64.8% (active).

As for `CCCC(=O)NC(c1ccc(Cl)cc1)c1ccc2cccnc2c1O` (stereo not given), the inhibition is 83.3% (active).

For the compound `Cc1cc(C)cc(NS(=O)(=O)c2ccc3c(c2)c(=O)n(C)c(=O)n3C)c1`, the inhibition is 54.4% (active).

As to `COc1ccc(OC)c(Cc2cnc3nc(N)nc(N)c3c2C)c1`, the inhibition was 62.3% (active).

Regarding `COc1cccc(/C=N\NC(=O)c2ccc(Cn3cc(Br)c([N+](=O)[O-])n3)o2)c1O`, the inhibition is 74.5% (active).

As to `NC1=C(Cl)C(=O)c2ccc(S(N)(=O)=O)cc2C1=O`, the inhibition is 106% (active).

On to `O=C(/C=C/c1cccs1)NC(=S)NNC(=O)c1ccccc1O`, for which the inhibition is 106% (active).

With `CC(C)CC[n+]1ccccc1/C=C/c1ccc(N(C)C)cc1`, the inhibition was 105% (active).

As for `CN(C)c1ncnc2c1nnn2C1OC(CO)C(O)C1O` (stereo not given), the inhibition was 105% (active).

For the compound `Cn1c2c(c(=O)n(C)c1=O)C(C(F)(F)F)(C(F)(F)F)N=C(c1ccc(Cl)cc1)N2`, the inhibition is 104% (active).

As to `CCC(C)N(CC(=O)Nc1cccc(C)c1C)C(=O)CCl` (stereo not given), the inhibition was 84.8% (active).

On to `COc1ccc(Cn2c(-c3ccc(C)cc3)c[n+]3ccccc23)cc1`, for which the inhibition was 96.1% (active).

Turning to `CCN1CCN(/C=N/c2nc3c(s2)CCCC3)CC1`, the inhibition is -91.2% (inactive).

Take `Cc1ccc(O)c(N=Nc2nccs2)c1`: the inhibition was 97.6% (active).

With `Cc1cc(C(C)(C)C)cc(C)c1C[n+]1ccc2ccccc2c1`, the inhibition was 99.2% (active).

`CN(C)c1ccc(C=c2c3ccccc3n3c2c2c([n+]3C)CCCC2)cc1`: the inhibition was 110% (active).

For the compound `CN(C(=O)OC(C)(C)C)c1ccc(-c2nc3ccccc3s2)cc1`, the inhibition was 80.9% (active).

Take `CC(NNC(=S)N1CCN(c2ccccn2)CC1)c1nccc2ccccc12` (stereo not given): the inhibition was 97.1% (active).

With `Cc1ccc(S(=O)(=O)N(C)C)cc1NC(=O)c1cncc(Br)c1`, the inhibition is 43% (active).

Regarding `CCN1/C(=C/C(C)=C/c2sc3ccccc3[n+]2CC)Sc2ccccc21`, the inhibition was 107% (active) and 106% (active).

Consider `CCOc1ccccc1O[C@H](c1ccccc1)[C@H]1CNCCO1`, for which the inhibition was 8.61% (inactive).

For `CN1OC[C@@H]2CN[C@H](c3ccc(-c4cc5ccccc5o4)cc3)C[C@@H]21`, the inhibition is 62.2% (active).

On to `CN(C)c1ccc(C=c2c3ccccc3n3c2cc(-c2ccccc2)[n+]3C)cc1`, for which the inhibition was 109% (active).

As to `CCCCCCCCCCn1ccc(=N)cc1`, the inhibition is 102% (active).

The target of a further assay is Steroidogenic factor 1 (Homo sapiens) (UniProt Q13285). Description: inverse agonism at SF1 nuclear receptor – cell-based, luminescence, high throughput, counter-screen for LRH-1 inverse agonist project (AID 651614).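 Note: cells cotransfected with StAR promoter reporter and SF1 expression vector; 0% = vehicle on cells with receptor and 100% = vehicle on cells lacking receptor.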 To be noted: cell-based SF1 luciferase reporter, at 3.6 µM, stronger effect = higher value.
Sequence of Steroidogenic factor 1 (Homo sapiens) (Q13285 whole entry, looked up): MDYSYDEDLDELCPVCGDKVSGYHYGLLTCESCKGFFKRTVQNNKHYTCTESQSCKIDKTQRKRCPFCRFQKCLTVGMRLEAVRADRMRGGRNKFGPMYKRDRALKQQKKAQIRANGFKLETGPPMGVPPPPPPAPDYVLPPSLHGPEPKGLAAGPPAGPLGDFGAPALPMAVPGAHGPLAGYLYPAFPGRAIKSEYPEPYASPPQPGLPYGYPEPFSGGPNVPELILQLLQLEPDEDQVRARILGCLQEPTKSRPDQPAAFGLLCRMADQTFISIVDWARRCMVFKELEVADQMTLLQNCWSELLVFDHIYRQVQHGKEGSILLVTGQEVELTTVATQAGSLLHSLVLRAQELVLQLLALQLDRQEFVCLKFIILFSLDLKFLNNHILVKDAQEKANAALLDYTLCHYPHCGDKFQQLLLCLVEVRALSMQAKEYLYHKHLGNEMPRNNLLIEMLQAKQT
For `c1cc(CNc2ccc3c(c2)OCCO3)ccn1`, the inhibition is 14.8% (inactive).

As for `Cc1nn(Cc2ccc(C(=O)Nc3nccs3)cc2)c(C)c1Cl`, the inhibition was 67% (active).

As for `CC1CN(S(=O)(=O)c2ccc(C(=O)NCCCn3ccnc3)cc2)CC(C)O1` (stereo not given), the inhibition was 95.5% (active).

For the compound `O=[N+]([O-])c1ccc(Sc2cccc[n+]2[O-])c2nonc12`, the inhibition was 99.2% (active).

With `O=C(NN=Cc1ccccc1O)NN=Cc1ccccc1O`, the inhibition is 86.7% (active).

`NC(=S)NN=Cc1cc(-c2cccc(N)c2)ccn1`: the inhibition is 88% (active).

Turning to `Cc1ccc(-c2cc3cccc[n+]3cc2-c2ccc(C)cc2)cc1`, the inhibition is 83.4% (active).

For the compound `Cc1cc(/C=N/n2cnnc2)c(C)n1-c1ccc(OCc2ccc(Cl)cc2Cl)cc1`, the inhibition is 68.7% (active).

As for `OCC1OC(n2cnc3c(NCc4ccco4)ncnc32)C(O)C1O` (stereo not given), the inhibition is 85.7% (active).

On to `CCC[N+]1(CC#CCC(c2ccccc2)c2ccccc2)CCCCC1`, for which the inhibition was 67.9% (active).

As to `O=C(N/N=C(\c1ccccc1)c1cccnc1)c1cccc(F)c1`, the inhibition was 85.7% (active).

In the case of `COc1ccc(/C=C/c2cc(-c3ccc(C)cc3)o[n+]2C)cc1`, the inhibition was 89.8% (active).

In the case of `CCN(CC)c1ccc(C(=C2C=CC(=[N+](CC)CC)C=C2)c2ccc(N(CC)CC)cc2)cc1`, the inhibition was 97.1% (active).

Regarding `Cc1ccc(NCCN(C)C)c2c(=O)c3cc(O)ccc3sc12`, the inhibition is 54.6% (active).

Consider `Cc1cc(OCc2nc(N)nc(N)c2-c2ccc(Cl)c(Cl)c2)ccc1[N+](=O)[O-]`, for which the inhibition is 63.5% (active).

Turning to `CCC(C)n1ncn(-c2ccc(N3CCN(c4ccc(O)cc4)CC3)cc2)c1=O` (stereo not given), the inhibition was 70.8% (active).

For the compound `N=c1c2c(-c3ccccc3)c(-c3ccccc3)n(Cc3ccco3)c2ncn1CCO`, the inhibition was 64% (active).

Turning to `CCCC(=O)NC(c1ccc(Cl)cc1)c1ccc2cccnc2c1O` (stereo not given), the inhibition was 74.9% (active).

As for `Cc1cc(C)cc(NS(=O)(=O)c2ccc3c(c2)c(=O)n(C)c(=O)n3C)c1`, the inhibition is 41.3% (inactive).

As for `COc1ccc(OC)c(Cc2cnc3nc(N)nc(N)c3c2C)c1`, the inhibition was 52.5% (active).

As to `COc1cccc(/C=N\NC(=O)c2ccc(Cn3cc(Br)c([N+](=O)[O-])n3)o2)c1O`, the inhibition was 71.3% (active).

With `NC1=C(Cl)C(=O)c2ccc(S(N)(=O)=O)cc2C1=O`, the inhibition is 94% (active).

Take `O=C(/C=C/c1cccs1)NC(=S)NNC(=O)c1ccccc1O`: the inhibition was 91.8% (active).

As to `CC(C)CC[n+]1ccccc1/C=C/c1ccc(N(C)C)cc1`, the inhibition was 90.4% (active).

As to `CN(C)c1ncnc2c1nnn2C1OC(CO)C(O)C1O` (stereo not given), the inhibition was 93.5% (active).

On to `Cn1c2c(c(=O)n(C)c1=O)C(C(F)(F)F)(C(F)(F)F)N=C(c1ccc(Cl)cc1)N2`, for which the inhibition is 93.6% (active).

As to `CCC(C)N(CC(=O)Nc1cccc(C)c1C)C(=O)CCl` (stereo not given), the inhibition is 78.8% (active).

As for `COc1ccc(Cn2c(-c3ccc(C)cc3)c[n+]3ccccc23)cc1`, the inhibition is 79.5% (active).

For `CCN1CCN(/C=N/c2nc3c(s2)CCCC3)CC1`, the inhibition is -86.7% (inactive).

Turning to `Cc1ccc(O)c(N=Nc2nccs2)c1`, the inhibition is 78.5% (active).

Regarding `Cc1cc(C(C)(C)C)cc(C)c1C[n+]1ccc2ccccc2c1`, the inhibition is 69.1% (active).

On to `CN(C)c1ccc(C=c2c3ccccc3n3c2c2c([n+]3C)CCCC2)cc1`, for which the inhibition was 94.3% (active).

On to `CN(C(=O)OC(C)(C)C)c1ccc(-c2nc3ccccc3s2)cc1`, for which the inhibition was 77.3% (active).

As for `CC(NNC(=S)N1CCN(c2ccccn2)CC1)c1nccc2ccccc12` (stereo not given), the inhibition was 89.3% (active).

Turning to `Cc1ccc(S(=O)(=O)N(C)C)cc1NC(=O)c1cncc(Br)c1`, the inhibition is 47.6% (active).

Turning to `CCN1/C(=C/C(C)=C/c2sc3ccccc3[n+]2CC)Sc2ccccc21`, the inhibition was 89.7% (active) and 93.3% (active).

In the case of `CCOc1ccccc1O[C@H](c1ccccc1)[C@H]1CNCCO1`, the inhibition was 13.7% (inactive).

For the compound `CN1OC[C@@H]2CN[C@H](c3ccc(-c4cc5ccccc5o4)cc3)C[C@@H]21`, the inhibition is 79.8% (active).

In the case of `CN(C)c1ccc(C=c2c3ccccc3n3c2cc(-c2ccccc2)[n+]3C)cc1`, the inhibition is 94.8% (active).

`CCCCCCCCCCn1ccc(=N)cc1`: the inhibition is 90.2% (active).
